“And” between values parts separate entries of the source, which are not always exact repeats. Identical values can stand only once. About 83,000 compounds went through this panel and 20% of them were active in at least one assay; those are over-represented in the sample as a whole.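 Results are percent growth after 48 hours of single-concentration exposure. 100 means growth as in untreated cells, lower positive values show inhibition; negative values down to -100 show cell death.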 The source made the active and inactive calls. How the source made its calls: active means growth percent below 10; inactive means the rest.
Tests used:
Experiment in all cases: NCI-60 one-dose screen, 48 h (100 = growth as untreated, 0 = no growth, -100 = all killed)
Conditions in all cases: 10 µM unless noted
HCT-15 colon = system: HCT-15 colon
HT29 colon = system: HT29 colon
SNB-75 CNS = system: SNB-75 CNS
SNB-19 CNS = system: SNB-19 CNS
U251 CNS = system: U251 CNS
PC-3 prostate = system: PC-3 prostate
SK-MEL-5 melanoma = system: SK-MEL-5 melanoma
UACC-62 melanoma = system: UACC-62 melanoma
LOX IMVI melanoma = system: LOX IMVI melanoma
SK-MEL-2 melanoma = system: SK-MEL-2 melanoma
EKVX NSCLC = system: EKVX NSCLC
SN12C renal = system: SN12C renal
UO-31 renal = system: UO-31 renal
TK-10 renal = system: TK-10 renal
ACHN renal = system: ACHN renal
CAKI-1 renal = system: CAKI-1 renal
A498 renal = system: A498 renal
CCRF-CEM leukemia = system: CCRF-CEM leukemia
MOLT-4 leukemia = system: MOLT-4 leukemia
SK-MEL-28 melanoma = system: SK-MEL-28 melanoma

SMILES | growth (HCT-15 colon) | growth (HT29 colon) | growth (SNB-75 CNS) | growth (SNB-19 CNS) | growth (U251 CNS) | growth (PC-3 prostate) | growth (SK-MEL-5 melanoma) | growth (UACC-62 melanoma) | growth (LOX IMVI melanoma) | growth (SK-MEL-2 melanoma) | growth (EKVX NSCLC) | growth (SN12C renal) | growth (UO-31 renal) | growth (TK-10 renal) | growth (ACHN renal) | growth (CAKI-1 renal) | growth (A498 renal) | growth (CCRF-CEM leukemia) | growth (MOLT-4 leukemia) | growth (SK-MEL-28 melanoma)
COc1cc(NS(=O)(=O)C(C)C)cc(-c2cc(-c3ccc(N4CCNCC4)cc3)cnc2N)c1 | 112% (inactive) | 31.9% (inactive) | 53.7% (inactive) | 94.2% (inactive) | 77.1% (inactive) | 72% (inactive) | 102% (inactive) | 110% (inactive) | 67.3% (inactive) | 117% (inactive) | 109% (inactive) | 64.6% (inactive) | 70% (inactive) | 115% (inactive) | 93.2% (inactive) | 87.1% (inactive) | 75.3% (inactive) | 66.7% (inactive) | 37.2% (inactive) | 
CCN(CC)CCOc1ccc(/C(=C(\Cl)c2ccccc2)c2ccccc2)cc1 | -1.24% (active) and 0.736% (active) | -46.7% (active) and 7.7% (active) | 27.2% (inactive) and 31.5% (inactive) | 52.4% (inactive) and 86.6% (inactive) | 23.1% (inactive) and 72.8% (inactive) | 49.1% (inactive) and 91.3% (inactive) | -97.4% (active) and -99.3% (active) | -54.2% (active) and 9.63% (active) | -42.7% (active) and 85.4% (inactive) | 7.89% (active) | 47.7% (inactive) and 87.7% (inactive) | 54.8% (inactive) and 75.6% (inactive) | 24% (inactive) and 66.4% (inactive) | 111% (inactive) |  | 41.3% (inactive) and 69.9% (inactive) | 77.1% (inactive) | 28% (inactive) and 89% (inactive) | 36.8% (inactive) and 91.6% (inactive) | -28% (active) and -41.1% (active)
Cn1cc(C2=C(c3cccc4ccccc34)C(=O)NC2=O)c2cc(Br)ccc21 | 91.3% (inactive) | 90.5% (inactive) | 37.9% (inactive) | 108% (inactive) | 91.7% (inactive) | 97.3% (inactive) | 93.5% (inactive) | 112% (inactive) | 89.8% (inactive) | 111% (inactive) | 88.5% (inactive) | 95.2% (inactive) | 80.8% (inactive) | 101% (inactive) | 80.6% (inactive) | 69.2% (inactive) | 69.8% (inactive) | 84% (inactive) | 77.1% (inactive) | 
Cn1cc(-c2nonc2-c2cn(C)c3ccc(Br)cc23)c2ccccc21 | 26.1% (inactive) | 9.17% (active) | -0.37% (active) | 27.6% (inactive) | 23.3% (inactive) | 32% (inactive) | 37.2% (inactive) | 21.8% (inactive) | 31.2% (inactive) | 33.5% (inactive) | 48.6% (inactive) | 37.1% (inactive) | 32.3% (inactive) | 60.7% (inactive) | 33.5% (inactive) | 25.8% (inactive) | -5.37% (active) | 15.5% (inactive) | 27.2% (inactive) | 
Clc1ccc(Nc2nc(Nc3ccc(Cl)cc3)nc(Nc3ccc(-c4cc(-c5cccc(Cl)c5)on4)cc3)n2)cc1 | 89.8% (inactive) | 105% (inactive) | 99.4% (inactive) | 101% (inactive) | 79% (inactive) | 86.7% (inactive) | 88% (inactive) | 105% (inactive) | 79.4% (inactive) | 72.9% (inactive) | 82.9% (inactive) | 94.4% (inactive) | 90.1% (inactive) | 155% (inactive) |  | 85.4% (inactive) | 99.9% (inactive) | 61% (inactive) | 7.82% (active) | 
COc1ccc(/C=C(\C#N)c2cc3ccccc3[nH]2)cc1 | 14% (inactive) | 8.16% (active) | 18.6% (inactive) | 39.7% (inactive) | 18.7% (inactive) | 51% (inactive) | 22.2% (inactive) |  | 30.3% (inactive) | 26.2% (inactive) | 45.3% (inactive) | 42.2% (inactive) | 46.9% (inactive) | 53.6% (inactive) | 56.5% (inactive) | 33.9% (inactive) | 32.1% (inactive) | 13.5% (inactive) | 24.4% (inactive) | 49.5% (inactive)
CC1(Cc2ccccc2)CC2=C(C(=O)O1)C(c1ccccc1)NC(=O)N2 (stereo unspecified) | 106% (inactive) | 96.8% (inactive) | 79.3% (inactive) | 89.4% (inactive) | 104% (inactive) | 92% (inactive) | 95% (inactive) |  | 95.3% (inactive) | 107% (inactive) | 98.7% (inactive) | 104% (inactive) | 79.9% (inactive) | 108% (inactive) | 101% (inactive) | 95% (inactive) | 117% (inactive) | 91.1% (inactive) | 46.5% (inactive) | 116% (inactive)
CN1CCN(c2ccc(Nc3ncc(C(N)=O)c(NCCCNC(=O)C4CCC4)n3)cc2)CC1 | 111% (inactive) | 44.4% (inactive) | 67.7% (inactive) | 63.9% (inactive) | 67% (inactive) | 77.6% (inactive) | 92.3% (inactive) | 108% (inactive) | 64.8% (inactive) | 71.3% (inactive) | 99.2% (inactive) | 36.3% (inactive) | 40.1% (inactive) | 39.8% (inactive) | 61.8% (inactive) | 35.1% (inactive) | 137% (inactive) | 14.2% (inactive) | 18% (inactive) | 
COc1ccc(C/C(C)=C(\c2ccc(O)cc2)c2ccc(OCCCN(C)C)cc2)cc1 | 89.7% (inactive) | 77.6% (inactive) | 84.1% (inactive) | 100% (inactive) | 80.5% (inactive) | 83.4% (inactive) | 98.4% (inactive) |  | 88.9% (inactive) | 88.4% (inactive) | 98.2% (inactive) | 93.3% (inactive) | 77.7% (inactive) | 86.9% (inactive) | 109% (inactive) | 107% (inactive) | 101% (inactive) | 73.9% (inactive) | 68.8% (inactive) | 112% (inactive)
CCOc1ccc(C(=O)Cc2ccccc2)cc1 | 98.2% (inactive) and 110% (inactive) | 104% (inactive) and 111% (inactive) | 101% (inactive) and 113% (inactive) | 101% (inactive) and 102% (inactive) | 108% (inactive) and 101% (inactive) | 102% (inactive) and 110% (inactive) | 106% (inactive) and 98.5% (inactive) |  | 102% (inactive) and 106% (inactive) | 103% (inactive) and 118% (inactive) | 98.5% (inactive) and 101% (inactive) | 103% (inactive) and 105% (inactive) | 91.3% (inactive) and 107% (inactive) | 85.1% (inactive) and 92.3% (inactive) | 107% (inactive) and 115% (inactive) | 103% (inactive) and 99.6% (inactive) | 79.6% (inactive) and 87.5% (inactive) | 97.6% (inactive) | 94.4% (inactive) and 99.2% (inactive) | 115% (inactive) and 109% (inactive)
O=S(=O)(O)c1ccc(N=Nc2ccc(N=Nc3cccc4ccccc34)c(S(=O)(=O)O)c2)cc1 | 114% (inactive) | 105% (inactive) | 89.7% (inactive) | 110% (inactive) | 102% (inactive) | 84.5% (inactive) | 86.4% (inactive) | 98.4% (inactive) | 94.1% (inactive) | 99.8% (inactive) | 97% (inactive) | 102% (inactive) | 84.1% (inactive) | 112% (inactive) | 97.8% (inactive) | 97% (inactive) | 90.1% (inactive) | 101% (inactive) | 108% (inactive) | 
CCCCSc1ccc2nc(-c3ccc(OCCCN=C(N)N)cc3)cn2c1 | 92.7% (inactive) | 53% (inactive) | 22.5% (inactive) | 24.5% (inactive) | 13.1% (inactive) | 54% (inactive) | 52.8% (inactive) |  | 61.3% (inactive) | 48.4% (inactive) | 95.6% (inactive) | 88.3% (inactive) | 76.6% (inactive) | 110% (inactive) | 89.2% (inactive) | 62.3% (inactive) | 89.4% (inactive) | 53.4% (inactive) | 53.1% (inactive) | 38.3% (inactive)
O=C(/C=C/c1cccs1)Nc1ncc(Cc2ccc(Cl)c(Cl)c2)s1 | 28.9% (inactive) | 24.2% (inactive) | 64% (inactive) | 71.1% (inactive) | 59% (inactive) | 77.6% (inactive) | 41.6% (inactive) |  | 23.3% (inactive) | 77.1% (inactive) | 57.8% (inactive) | 79.8% (inactive) | 49.6% (inactive) | 61.5% (inactive) | 36.4% (inactive) | 23.8% (inactive) | 57.1% (inactive) | 68% (inactive) | 51.4% (inactive) | 63.6% (inactive)

— PubChem BioAssay (NCI)
